Measurements published in PubChem BioAssay (Tox21).
Results filed as inconclusive are left out. Calls of active or inactive are those of the source. Unless noted, the call rests on the fitted dose curve.

Legend:
[1] = Nuclear factor erythroid 2-related factor 2/antioxidant responsive element (Nrf2/ARE) small molecule agonists: qHTS cell viability counter screen in human keratinocytes (AID 1919968; active means well fitted cell-killing curve with a large enough effect in the repeat runs; further: nearly all actives have a fitted effect of over 55% in size)
Summary of the method: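 Fluorescence read-out from CellTiter-Fluor after 1 h at 37 C. Wells held HaCaT-derived ARE-luciferase reporter cells (1,500/well) treated 23 h with DMSO-dissolved compounds. Run in the same wells as the luciferase agonist read.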

[2] = Nuclear factor erythroid 2-related factor 2/antioxidant responsive element (Nrf2/ARE) small molecule agonists: luciferase reporter gene qHTS assay in human keratinocytes (AID 1919969); further: nearly all actives have a fitted effect of over 35% in size
[3] = target: Gonadotropin-releasing hormone receptor (Homo sapiens) (UniProt P30968); assay: Human gonadotropin-releasing hormone receptor (GnRHR) small molecule agonists, calcium flux assay in GnRHR-HEK293 cells (AID 1920063); further: nearly all actives have a fitted effect of over 35% in size
Gonadotropin-releasing hormone receptor (Homo sapiens), sequence (P30968 whole entry, looked up): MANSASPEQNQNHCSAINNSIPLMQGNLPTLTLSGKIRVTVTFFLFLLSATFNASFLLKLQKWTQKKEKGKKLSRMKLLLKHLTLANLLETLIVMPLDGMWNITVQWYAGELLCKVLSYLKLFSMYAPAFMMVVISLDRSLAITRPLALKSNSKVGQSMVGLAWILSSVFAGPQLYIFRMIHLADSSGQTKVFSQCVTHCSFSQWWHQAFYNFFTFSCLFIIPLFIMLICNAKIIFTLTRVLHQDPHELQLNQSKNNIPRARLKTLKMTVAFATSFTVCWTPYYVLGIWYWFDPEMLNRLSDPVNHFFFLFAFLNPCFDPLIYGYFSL
Summary of the method: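 Calcium-dye fluorescence, Ex/Em=480/540, recorded every 1 sec over 3 min after compound addition to GnRHR-HEK293 cells. Cells had been seeded 18 hours earlier and dye-loaded for 1 hour at 37 C. Fifteen concentrations, triplicates.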

[4] = G protein-coupled receptor (GPCR) small molecule agonists, calcium flux assay: HEK293 wild type cell line counter screen (AID 1920065)
Summary of the method: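 Agonist mode; 18 h seeding at 37 C, 1 h dye load at 37 C; compounds pinned from DMSO, ATP as positive control; kinetic fluorescence 480/540 nm, 3 min, 1 s reads; 15 concentrations, triplicate.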

[5] = p53 small molecule agonists, cell-based qHTS assay with human liver microsomes (AID 1963577)
Summary of the method: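 p53RE-bla reporter cells were pre-incubated 5 h at 37 C, then treated with compounds plus human liver microsomes (0.5 mg/mL final) and NADPH (0.5 mg/mL final) for 16 h at 37 C. Beta-lactamase activity was read by LiveBLAzer fluorescence after 2 h at room temperature.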

[6] = p53 small molecule agonists, cell-based qHTS assay with rat liver microsomes (AID 1963578)
Summary of the method: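 p53RE-bla cells were exposed to compounds together with rat liver microsomes (0.5 mg/mL final) and NADPH (0.5 mg/mL final) for 16 h at 37 C, then read by LiveBLAzer beta-lactamase fluorescence after 2 h at room temperature.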

[7] = p53 small molecule agonists, cell-based qHTS assay with rat liver microsomes: qHTS cell viability counter screen (AID 1963580); further: nearly all actives have a fitted effect of over 45% in size
Summary of the method: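 Luminescent ATP readout (CellTiter-Glo, 30 min at room temperature) reports viability of p53RE-bla HCT-116 cells after 16 h at 37 C with test compounds under metabolic activation by rat liver microsomes and NADPH at 0.5 mg/mL final each.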

[8] = p53 small molecule agonists, cell-based qHTS assay: qHTS cell viability counter screen (AID 1963581); further: nearly all actives have a fitted effect of over 45% in size
Summary of the method: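 Cytotoxicity read-out: ATP-based luminescence (CellTiter-Glo, 30 min RT) measured in the same wells as the p53 reporter assay, HCT-116 p53RE-bla cells, 16 h compound exposure at 37 C.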

[9] = p53 small molecule agonists, cell-based qHTS assay (AID 1963582; active means well fitted activation curve with a large enough effect in the signal ratio in the repeat runs, not every such curve was filed as active; the % refers to the signal ratio)
Summary of the method: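 Fluorescence intensity read-out of a beta-lactamase reporter under a p53 response element. Cells were exposed to DMSO-dissolved compounds for 16 h at 37 C, then developed with FRET substrate for 2 h at RT.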

[10] = target: 5-hydroxytryptamine receptor 2A (Homo sapiens) (UniProt P28223); assay: 5-hydroxytryptamine receptor 2A (HTR2A) small molecule agonists, cell-based qHTS assay (AID 1963587); further: nearly all actives have a fitted effect of over 30% in size
5-hydroxytryptamine receptor 2A (Homo sapiens), sequence (P28223 whole entry, looked up): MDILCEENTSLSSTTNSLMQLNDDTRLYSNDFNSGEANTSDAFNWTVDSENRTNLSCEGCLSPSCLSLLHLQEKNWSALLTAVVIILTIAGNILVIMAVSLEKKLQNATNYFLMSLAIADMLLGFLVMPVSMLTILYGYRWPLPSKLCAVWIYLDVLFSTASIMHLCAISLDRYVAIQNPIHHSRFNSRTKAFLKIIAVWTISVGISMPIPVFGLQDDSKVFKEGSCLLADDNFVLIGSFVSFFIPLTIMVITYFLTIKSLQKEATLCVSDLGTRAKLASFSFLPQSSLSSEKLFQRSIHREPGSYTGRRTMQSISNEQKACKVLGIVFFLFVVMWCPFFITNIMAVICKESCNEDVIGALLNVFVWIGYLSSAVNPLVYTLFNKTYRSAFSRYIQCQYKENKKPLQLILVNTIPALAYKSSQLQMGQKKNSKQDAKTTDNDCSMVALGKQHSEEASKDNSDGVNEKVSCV
Summary of the method: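 HTR2A-CHO cells, plated 18 h at 37 C/5% CO2, dye-loaded 1 h at 37 C; compounds in DMSO added by pin tool (agonist mode). Intracellular calcium flux read as kinetic fluorescence on FDSS over 2 min at 1 s intervals.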

[11] = target: Muscarinic acetylcholine receptor M1 (Homo sapiens) (UniProt P11229); assay: Cholinergic receptor muscarinic 1 (CHRM1) small molecule agonists, cell-based qHTS assay (AID 1963589); further: nearly all actives have a fitted effect of over 35% in size
Muscarinic acetylcholine receptor M1 (Homo sapiens), sequence (P11229 whole entry, looked up): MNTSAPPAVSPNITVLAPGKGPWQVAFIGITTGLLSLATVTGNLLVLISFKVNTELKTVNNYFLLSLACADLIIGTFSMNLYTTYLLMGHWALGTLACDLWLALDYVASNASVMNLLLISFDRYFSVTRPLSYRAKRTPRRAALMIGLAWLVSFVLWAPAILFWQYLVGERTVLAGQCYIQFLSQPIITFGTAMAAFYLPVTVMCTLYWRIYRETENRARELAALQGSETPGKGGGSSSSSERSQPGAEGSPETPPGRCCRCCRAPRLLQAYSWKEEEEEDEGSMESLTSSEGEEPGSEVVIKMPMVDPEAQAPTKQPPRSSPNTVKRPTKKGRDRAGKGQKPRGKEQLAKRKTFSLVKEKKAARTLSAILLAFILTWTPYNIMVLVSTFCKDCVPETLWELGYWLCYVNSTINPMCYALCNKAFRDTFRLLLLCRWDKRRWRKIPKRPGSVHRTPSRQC
Summary of the method: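 Calcium flux read-out: kinetic fluorescence at 1 sec intervals after pin-tool compound addition to dye-loaded CHRM1-CHO cells (human M1). Agonist mode; 15 concentrations tested in triplicate independent runs.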

[12] = cAMP Responsive Elements (CRE) small molecule agonists, cell-based qHTS assay (AID 1963590)
Summary of the method: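 Beta-lactamase reporter readout: LiveBLAzer B/G FRET substrate, 2 h at room temperature, added after 3 h compound treatment of CRE-bla HEK 293T cells at 37 C/5% CO2.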

[13] = cAMP Responsive Elements (CRE) small molecule antagonists, cell-based qHTS assay (AID 1963591; active means well fitted inhibition curve with a large enough effect in the signal ratio in the repeat runs, not every such curve was filed as active; the % refers to the signal ratio)
Summary of the method: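 HEK293T CRE-bla; 18 h preincubation; compound pin-transfer; NKH477 0.25 uM final, 3 h, 37 C; LiveBLAzer FRET substrate 2 h RT.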

[14] = target: Beta-2 adrenergic receptor (Homo sapiens) (UniProt P07550); assay: Adrenergic beta2 receptor (ADRB2) small molecule antagonists, cell-based qHTS assay (AID 1963592); further: series mostly up to about 92 µM; nearly all actives have a fitted effect of over 50% in size
Beta-2 adrenergic receptor (Homo sapiens), sequence (P07550 whole entry, looked up): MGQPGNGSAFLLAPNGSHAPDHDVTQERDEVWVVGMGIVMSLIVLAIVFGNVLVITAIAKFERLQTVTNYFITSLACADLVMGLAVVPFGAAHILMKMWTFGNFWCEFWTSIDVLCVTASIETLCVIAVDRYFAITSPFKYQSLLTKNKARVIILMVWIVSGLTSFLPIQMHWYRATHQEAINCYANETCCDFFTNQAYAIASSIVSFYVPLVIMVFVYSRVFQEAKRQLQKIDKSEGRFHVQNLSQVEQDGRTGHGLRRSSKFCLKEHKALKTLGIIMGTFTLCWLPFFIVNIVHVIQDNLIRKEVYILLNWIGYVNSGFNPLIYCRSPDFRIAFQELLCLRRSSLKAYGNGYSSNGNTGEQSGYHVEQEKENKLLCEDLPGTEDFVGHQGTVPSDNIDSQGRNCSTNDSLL
Summary of the method: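 Assay format: CHO-ADRB2 cells, 18-20hr seeding at 37C/5% CO2, then compound plus 1nM isoproterenol agonist mix for 0.5hr RT. Homogeneous time-resolved fluorescence cAMP detection after 1hr, expressed as 665/615 nm ratio.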

[15] = target: Beta-2 adrenergic receptor (Homo sapiens) (UniProt P07550); assay: Adrenergic beta2 receptor (ADRB2) small molecule agonists, cell-based qHTS assay (AID 1963593);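 further: CHO cells stably overexpressing human ADRB2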
Summary of the method: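 CHO cells stably over-expressing ADRB2 were plated overnight at 37C, then dosed with compounds plus a stimulation mix containing 100uM IBMX and 25uM Ro-20-1724 for 0.5hr at room temperature. cAMP was measured by HTRF competition, 1hr.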

[16] = target: D(2) dopamine receptor (Homo sapiens) (UniProt P14416); assay: Dopamine D2 receptor (DRD2) small molecule agonists, cell-based qHTS assay (AID 1963594); further: nearly all actives have a fitted effect of over 35% in size
D(2) dopamine receptor (Homo sapiens), sequence (P14416 whole entry, looked up): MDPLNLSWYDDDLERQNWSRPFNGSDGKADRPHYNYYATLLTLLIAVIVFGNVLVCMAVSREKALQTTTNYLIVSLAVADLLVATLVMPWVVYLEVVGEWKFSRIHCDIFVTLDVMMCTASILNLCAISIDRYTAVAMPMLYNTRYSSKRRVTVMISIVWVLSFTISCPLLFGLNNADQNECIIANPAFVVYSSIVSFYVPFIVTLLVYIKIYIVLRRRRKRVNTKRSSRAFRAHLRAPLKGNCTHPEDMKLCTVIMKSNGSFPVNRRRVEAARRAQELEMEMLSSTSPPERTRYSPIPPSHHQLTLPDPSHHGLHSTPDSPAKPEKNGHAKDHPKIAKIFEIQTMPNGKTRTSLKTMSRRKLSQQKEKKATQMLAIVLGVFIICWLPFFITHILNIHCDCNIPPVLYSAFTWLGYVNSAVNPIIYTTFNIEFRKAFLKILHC
Summary of the method: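 HEK293 cells stably expressing DRD2 were cultured 24 h at 37 C, then given Ro20-1724 (0.1 mM final) and compounds for 10 min at room temperature. NKH477 (200nM) was then added for 30 min. cAMP was read by HTRF.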

[17] = target: D(2) dopamine receptor (Homo sapiens) (UniProt P14416); assay: Dopamine D2 receptor (DRD2) small molecule antagonists, cell-based qHTS assay (AID 1963595; active means well fitted inhibition curve with a large enough effect in the signal ratio in the repeat runs, with a control signal flat; the % refers to the signal ratio)
Summary of the method: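 Antagonism was scored as restored cAMP in HEK293-DRD2 cells. These cells were stimulated with 200 nM NKH477 and 12 nM quinpirole for 30 min at room temperature, in the presence of 0.1 mM Ro20-1724.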

[18] = p53 small molecule agonists, cell-based qHTS assay with human liver microsomes: qHTS cell viability counter screen (AID 1963579); further: nearly all actives have a fitted effect of over 45% in size
Summary of the method: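 p53RE-bla cells (4,000/well) were pre-incubated 5 h at 37 C, then given compounds in DMSO plus human liver microsomes (0.5 mg/mL final) and NADPH (0.5 mg/mL final) for 16 h at 37 C. Viability was read by CellTiter-Glo luminescence.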

[19] = target: Muscarinic acetylcholine receptor M1 (Homo sapiens) (UniProt P11229); assay: Cholinergic receptor muscarinic 1 (CHRM1) small molecule antagonists, cell-based qHTS assay (AID 1963588); further: nearly all actives have a fitted effect of over 40% in size
Summary of the method: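 Compounds were tested at 15 concentrations in three independent runs. Dye-loaded CHRM1-CHO cells were exposed 5 min at room temperature before stimulation by acetylcholine added at 50nM. Intracellular calcium was read kinetically on FDSS for 3 min.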

[20] = target: 5-hydroxytryptamine receptor 2A (Homo sapiens) (UniProt P28223); assay: 5-hydroxytryptamine receptor 2A (HTR2A) small molecule antagonists, cell-based qHTS assay (AID 1963586); further: nearly all actives have a fitted effect of over 45% in size
Summary of the method: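 CHO cells stably expressing human HTR2A were plated for 18 h at 37 C, then loaded with calcium dye for 1 h. Compounds were preincubated 5 min at room temperature before DOI (4 nM solution) was added. Kinetic fluorescence was read for 3 min.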

Measured: Potency

CC(=O)CC(C)C
not listed: [18] | [19] | [20]
inactive: all other assays above

Nc1ccc(S(=O)(=O)Nc2ccccn2)cc1
not listed: [8] | [16] | [20]
inactive: all other assays above

Cc1cc(C(C)(C)C)c(O)c(C)c1Cn1c(=O)n(Cc2c(C)cc(C(C)(C)C)c(O)c2C)c(=O)n(Cc2c(C)cc(C(C)(C)C)c(O)c2C)c1=O
not listed: [9] | [16] | [19]
inactive: all other assays above
